Many of the other results were omitted from the sample, so hits are more common in it than they were. How many sequences the whole screen found active is unknown. A number with no mark means an inactive call.
test system: T1, Caupolican (Caup) homeodomain DNA-binding domain; assay: PBM E-score (8-mer, recovered from the published 9-mer minima) (E-score (dimensionless, -0.5 to 0.5)); Drosophila protein; higher = stronger relative binding preference, active = 0.31 or more
T1 sequence: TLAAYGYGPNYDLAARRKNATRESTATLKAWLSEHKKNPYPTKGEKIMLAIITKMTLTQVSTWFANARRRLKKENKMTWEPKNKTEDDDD
Procedure, shortened: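 Caup's homeodomain DNA-binding domain (residues 214-303) was made by in vitro transcription and translation and applied at 100 nM to custom-designed protein binding microarrays. Each value is an enrichment score that gives relative binding preference for a short DNA word, with higher meaning stronger. The 8-mer values were recovered from published 9-mer scores, each of which was the minimum of its two constituent 8-mer scores. A cutoff of 0.31 marks candidate sites.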

Row | Sequence | PBM E-score
1 | ATTGTTCC | 0.112
2 | AAACACTT | 0.153
3 | ATCATGGG | -0.0312
4 | GACATGGA | 0.345 (active)
5 | CTTACATC | 0.296
6 | ATGTTTAG | 0.284
7 | ATGTACTG | 0.339 (active)
8 | CACATCGA | 0.0459
9 | CGATGTAC | 0.374 (active)
10 | AGTGAATG | 0.0689
11 | CTGTTTGA | 0.188
12 | AGGGCAAC | -0.0847
13 | GCGATACA | 0.217
14 | GATACACA | 0.241
15 | TACTAACA | 0.253
16 | AGTAAGTG | 0.00023
17 | AGGGCAGC | -0.267
18 | AACTACCT | 0.122
19 | AGTGTTAA | 0.165
20 | ATGCAGCC | 0.00431
21 | ATCACTAG | 0.138
22 | CTTGGTCA | -0.0643
23 | ATAACATA | 0.356 (active)

Row | Sequence | PBM E-score
24 | ACTGTACC | 0.107
25 | CGACCGGC | -0.141
26 | CCATGTCA | 0.398 (active)
27 | TATTAACA | 0.312 (active)
28 | ACGACAAT | 0.186
29 | CTACTCTC | -0.105
30 | CCAGTACA | 0.3
31 | ATCGTTCG | 0.0642
32 | AACATGCG | 0.356 (active)
33 | CCGATCGA | -0.133
34 | AGCATACA | 0.202
35 | ACAAGTCT | 0.296
36 | ATTACGTA | 0.173
37 | ATGACAAG | ≥ 0.378 (active)
38 | GAGTAACA | 0.206
39 | GGTAAACA | 0.213
40 | ATGTACCA | 0.36 (active)
41 | CTTAACAA | 0.228
42 | ATCAAAAT | 0.131
43 | GTGACAAC | 0.303
44 | AGGTAAAT | 0.153
45 | CCTTGTGC | 0.0734
46 | ATGTACAA | 0.453 (active)

Row | Sequence | PBM E-score
47 | CATATCGG | 0.0413
48 | CTTGTTCA | 0.33 (active)
49 | TAGCGGGA | -0.169
50 | CAGACTGC | -0.0434
51 | ACGTGTAC | 0.367 (active)
52 | ACATGTCG | 0.416 (active)
53 | TCTAACAA | 0.177
54 | GCCTATCA | -0.108
55 | GCTGTATA | 0.194
56 | CACAAGAC | 0.0913
57 | CTCATCTC | -0.158
58 | TCCAGTCA | -0.102
59 | AACATGAC | 0.42 (active)
60 | CAATGTTA | 0.269
61 | AGTGGACC | -0.151
62 | AAGATGTA | 0.298
63 | CCGTACAA | 0.152
64 | AACTACGT | 0.151
65 | ATACATCG | 0.273
66 | CTCGTGGC | -0.127
67 | AGATGCTG | -0.00229
68 | AAACATCA | 0.279
69 | GGTGTCAA | 0.197

Row | Sequence | PBM E-score
70 | AACATACT | 0.31 (active)
71 | TGTACCAA | 0.312 (active)
72 | CGAACACG | 0.258
73 | AAACACGG | 0.257
74 | AGCGTACC | -0.17
75 | CAGGTACA | 0.298
76 | CATCTGCG | -0.00421
77 | ACCTGGAC | -0.0342
78 | AACTGGCC | -0.147
79 | CATGTAAA | 0.421 (active)
80 | CATGTTAG | 0.408 (active)
81 | ATGATGGA | 0.0619
82 | CAAGCTGG | -0.105
83 | GATGCCAA | -0.0306
84 | ATTATTAA | 0.191
85 | ATCATGCG | 0.0113
86 | CAAGTATC | 0.148
87 | CGGTGTTC | 0.157
88 | GTATAACA | 0.338 (active)
89 | ATGCTCGC | -0.0878
90 | AACTATCT | 0.0956
91 | TCATTAAA | 0.143
92 | GCATAACA | 0.255

Row | Sequence | PBM E-score
93 | CAAATACA | 0.245
94 | CATACATG | 0.44 (active)
95 | ATCTACAT | 0.29
96 | GGAGTTAC | 0.0415
97 | CCATATCA | 0.0253
98 | GTTACAAA | 0.285
99 | ATACAGGA | 0.13
100 | GCATGGCA | -0.0563
101 | GATGTTCC | 0.281
102 | AAGCATCG | -0.00688
103 | CGCTTGTA | 0.313 (active)
104 | AGTGCGCC | -0.17
105 | CTGGTACA | 0.319 (active)
106 | CACGACCA | 0.098
107 | GCGTAGTA | 0.0285
108 | GTCTGTTA | 0.161
109 | GTCGTGGA | -0.0165
110 | ACGTGGCG | -0.111
111 | AGACAACT | 0.191
112 | GGTAGACA | 0.117
113 | GCAAGCAA | -0.0127

— the supplement of paper PMC3724861
